Measured values: the supplement of paper PMC11732987, “Enantioselective OTUD7B fragment discovery through chemoproteomics screening and high-throughput optimisation” (Communications Chemistry, 2025)

Columns and labels:
Assay in all cases: log2 ratio of Biotin-Ahx-Ub-VS probe labelling (fragment/DMSO); higher = less target engagement (more negative = stronger competition), active = hit call of the paper (q ≤ 0.05, log2 ratio ≤ -1)
Conditions in all cases: compound concentration: 200 uM; treatment time: 3 h
[1] = target: T1, USP42 (UniProt Q9H9J4)
T1 sequence (whole entry): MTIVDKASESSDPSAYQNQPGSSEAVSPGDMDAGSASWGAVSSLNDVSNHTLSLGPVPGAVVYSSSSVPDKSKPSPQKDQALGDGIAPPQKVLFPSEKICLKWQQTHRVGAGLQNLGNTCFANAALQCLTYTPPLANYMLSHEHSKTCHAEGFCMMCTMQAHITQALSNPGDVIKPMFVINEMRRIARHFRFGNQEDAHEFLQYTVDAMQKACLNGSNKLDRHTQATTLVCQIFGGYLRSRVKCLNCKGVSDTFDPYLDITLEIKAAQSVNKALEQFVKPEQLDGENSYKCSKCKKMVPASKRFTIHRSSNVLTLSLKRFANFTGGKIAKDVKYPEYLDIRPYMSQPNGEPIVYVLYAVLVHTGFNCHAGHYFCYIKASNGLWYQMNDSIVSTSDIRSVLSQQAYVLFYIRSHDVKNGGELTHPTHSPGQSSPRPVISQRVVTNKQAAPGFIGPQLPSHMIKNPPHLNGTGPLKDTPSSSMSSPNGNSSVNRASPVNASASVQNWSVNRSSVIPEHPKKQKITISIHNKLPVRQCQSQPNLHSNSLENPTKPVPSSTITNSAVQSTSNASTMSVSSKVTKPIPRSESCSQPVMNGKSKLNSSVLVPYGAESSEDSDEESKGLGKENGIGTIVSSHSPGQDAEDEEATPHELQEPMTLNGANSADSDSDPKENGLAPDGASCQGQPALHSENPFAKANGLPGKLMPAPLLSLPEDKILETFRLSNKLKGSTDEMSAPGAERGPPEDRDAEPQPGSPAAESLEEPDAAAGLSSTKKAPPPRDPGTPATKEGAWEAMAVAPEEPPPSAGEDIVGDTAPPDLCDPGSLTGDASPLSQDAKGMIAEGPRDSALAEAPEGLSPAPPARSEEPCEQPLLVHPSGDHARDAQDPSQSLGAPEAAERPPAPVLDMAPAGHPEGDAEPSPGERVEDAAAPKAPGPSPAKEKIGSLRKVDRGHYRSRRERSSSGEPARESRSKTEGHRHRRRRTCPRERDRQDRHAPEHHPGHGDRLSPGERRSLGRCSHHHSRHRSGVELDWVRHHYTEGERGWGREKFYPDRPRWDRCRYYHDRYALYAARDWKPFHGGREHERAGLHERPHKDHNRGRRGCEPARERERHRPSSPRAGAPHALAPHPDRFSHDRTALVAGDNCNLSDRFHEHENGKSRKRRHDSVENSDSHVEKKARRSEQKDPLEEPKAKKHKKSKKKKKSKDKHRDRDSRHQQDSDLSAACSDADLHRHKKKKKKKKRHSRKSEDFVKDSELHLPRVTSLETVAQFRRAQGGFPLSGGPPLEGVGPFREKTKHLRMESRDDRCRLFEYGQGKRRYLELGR
Procedure, shortened: (§1)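 Labelled DUBs from HEK293T lysate were NeutrAvidin-enriched, digested with LysC and trypsin, and run by diaPASEF LC-MS/MS. Before that, each 495 µg sample in Tris/CHAPS/IGEPAL buffer with protease inhibitors was treated in triplicate with fragment at 200 µM or vehicle for 3 h, then with Biotin-Ahx-Ub-VS at 0.5 µM final for 1 h. Values are average log2 ratios of fragment over vehicle by unpaired t-test, based on global-median-normalised Spectronaut label-free quantities from proteins with ≥2 unique peptides.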

[2] = target: USP46 (UniProt P62068)
Sequence of USP46 (P62068 whole entry): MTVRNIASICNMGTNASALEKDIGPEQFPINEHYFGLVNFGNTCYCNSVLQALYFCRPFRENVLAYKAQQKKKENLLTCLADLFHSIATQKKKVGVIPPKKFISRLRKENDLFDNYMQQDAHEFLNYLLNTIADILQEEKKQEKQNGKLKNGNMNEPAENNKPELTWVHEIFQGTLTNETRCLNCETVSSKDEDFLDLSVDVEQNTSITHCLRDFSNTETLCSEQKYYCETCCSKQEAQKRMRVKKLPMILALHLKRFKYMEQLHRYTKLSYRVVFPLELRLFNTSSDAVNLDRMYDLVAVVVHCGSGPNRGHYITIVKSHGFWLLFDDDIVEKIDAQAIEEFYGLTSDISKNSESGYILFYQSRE
Procedure, shortened: as §1

[3] = target: T2, USP47 (UniProt Q96K76)
T2 sequence (whole entry): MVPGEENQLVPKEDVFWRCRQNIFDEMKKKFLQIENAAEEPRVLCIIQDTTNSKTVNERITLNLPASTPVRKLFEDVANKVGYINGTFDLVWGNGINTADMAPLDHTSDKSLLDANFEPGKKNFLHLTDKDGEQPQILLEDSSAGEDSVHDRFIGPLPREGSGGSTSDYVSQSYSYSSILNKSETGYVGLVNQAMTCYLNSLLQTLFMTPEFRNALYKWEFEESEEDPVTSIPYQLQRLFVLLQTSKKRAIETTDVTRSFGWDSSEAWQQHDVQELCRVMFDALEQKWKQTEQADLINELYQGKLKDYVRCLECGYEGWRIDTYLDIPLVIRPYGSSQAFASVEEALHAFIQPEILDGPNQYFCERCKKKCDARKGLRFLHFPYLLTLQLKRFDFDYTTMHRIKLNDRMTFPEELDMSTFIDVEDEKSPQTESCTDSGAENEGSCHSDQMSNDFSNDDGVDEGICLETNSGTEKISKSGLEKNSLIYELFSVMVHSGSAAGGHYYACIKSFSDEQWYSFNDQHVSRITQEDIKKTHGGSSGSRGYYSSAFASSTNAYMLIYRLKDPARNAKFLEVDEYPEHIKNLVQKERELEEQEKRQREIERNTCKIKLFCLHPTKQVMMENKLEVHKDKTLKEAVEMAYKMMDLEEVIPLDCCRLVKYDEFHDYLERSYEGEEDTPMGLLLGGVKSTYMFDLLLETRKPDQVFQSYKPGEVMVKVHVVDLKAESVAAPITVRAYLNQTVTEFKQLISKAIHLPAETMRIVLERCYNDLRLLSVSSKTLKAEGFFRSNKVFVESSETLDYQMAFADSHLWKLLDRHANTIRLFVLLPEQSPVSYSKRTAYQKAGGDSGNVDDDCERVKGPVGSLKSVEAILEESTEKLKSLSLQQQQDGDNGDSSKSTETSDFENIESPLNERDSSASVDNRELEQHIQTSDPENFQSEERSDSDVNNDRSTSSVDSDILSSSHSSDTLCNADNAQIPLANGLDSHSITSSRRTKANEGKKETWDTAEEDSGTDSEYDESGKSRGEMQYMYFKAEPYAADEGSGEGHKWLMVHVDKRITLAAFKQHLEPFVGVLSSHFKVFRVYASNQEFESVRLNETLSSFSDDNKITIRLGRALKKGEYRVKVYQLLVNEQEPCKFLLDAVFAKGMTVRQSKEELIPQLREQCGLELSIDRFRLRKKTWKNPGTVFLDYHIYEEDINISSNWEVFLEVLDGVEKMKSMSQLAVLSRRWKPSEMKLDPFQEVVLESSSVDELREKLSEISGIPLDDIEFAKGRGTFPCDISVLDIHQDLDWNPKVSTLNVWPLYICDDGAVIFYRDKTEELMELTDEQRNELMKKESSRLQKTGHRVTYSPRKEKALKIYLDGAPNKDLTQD
Procedure, shortened: as §1

[4] = target: T3, USP48 (UniProt Q86UV5)
T3 sequence (whole entry): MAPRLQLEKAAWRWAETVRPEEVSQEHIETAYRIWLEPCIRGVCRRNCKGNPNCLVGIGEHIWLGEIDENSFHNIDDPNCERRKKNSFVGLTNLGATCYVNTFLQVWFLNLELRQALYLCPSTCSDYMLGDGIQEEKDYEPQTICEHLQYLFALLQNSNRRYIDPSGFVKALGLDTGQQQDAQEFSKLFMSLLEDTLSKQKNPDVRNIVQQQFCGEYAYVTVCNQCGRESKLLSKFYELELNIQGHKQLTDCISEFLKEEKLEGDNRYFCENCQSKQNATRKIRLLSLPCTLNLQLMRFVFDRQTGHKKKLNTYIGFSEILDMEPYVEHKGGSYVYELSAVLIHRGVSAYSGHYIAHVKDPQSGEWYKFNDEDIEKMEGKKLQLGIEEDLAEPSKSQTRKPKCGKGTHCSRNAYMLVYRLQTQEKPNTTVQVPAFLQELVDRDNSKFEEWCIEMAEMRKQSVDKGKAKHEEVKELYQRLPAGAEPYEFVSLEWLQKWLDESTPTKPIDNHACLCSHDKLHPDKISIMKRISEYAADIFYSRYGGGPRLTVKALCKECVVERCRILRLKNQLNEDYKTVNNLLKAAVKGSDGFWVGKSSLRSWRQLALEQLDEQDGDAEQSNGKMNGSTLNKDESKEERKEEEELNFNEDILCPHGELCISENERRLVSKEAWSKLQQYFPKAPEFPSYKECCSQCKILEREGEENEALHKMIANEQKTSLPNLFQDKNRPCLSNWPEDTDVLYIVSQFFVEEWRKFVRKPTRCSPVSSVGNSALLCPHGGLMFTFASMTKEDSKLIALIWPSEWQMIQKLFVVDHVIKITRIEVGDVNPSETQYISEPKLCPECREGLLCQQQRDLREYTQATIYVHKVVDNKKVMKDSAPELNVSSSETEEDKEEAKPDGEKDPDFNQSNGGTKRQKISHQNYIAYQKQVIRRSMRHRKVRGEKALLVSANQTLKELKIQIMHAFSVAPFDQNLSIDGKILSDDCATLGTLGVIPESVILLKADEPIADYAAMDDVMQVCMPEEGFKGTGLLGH
Procedure, shortened: as §1

[5] = target: T4, USP5 (UniProt P45974)
T4 sequence (whole entry): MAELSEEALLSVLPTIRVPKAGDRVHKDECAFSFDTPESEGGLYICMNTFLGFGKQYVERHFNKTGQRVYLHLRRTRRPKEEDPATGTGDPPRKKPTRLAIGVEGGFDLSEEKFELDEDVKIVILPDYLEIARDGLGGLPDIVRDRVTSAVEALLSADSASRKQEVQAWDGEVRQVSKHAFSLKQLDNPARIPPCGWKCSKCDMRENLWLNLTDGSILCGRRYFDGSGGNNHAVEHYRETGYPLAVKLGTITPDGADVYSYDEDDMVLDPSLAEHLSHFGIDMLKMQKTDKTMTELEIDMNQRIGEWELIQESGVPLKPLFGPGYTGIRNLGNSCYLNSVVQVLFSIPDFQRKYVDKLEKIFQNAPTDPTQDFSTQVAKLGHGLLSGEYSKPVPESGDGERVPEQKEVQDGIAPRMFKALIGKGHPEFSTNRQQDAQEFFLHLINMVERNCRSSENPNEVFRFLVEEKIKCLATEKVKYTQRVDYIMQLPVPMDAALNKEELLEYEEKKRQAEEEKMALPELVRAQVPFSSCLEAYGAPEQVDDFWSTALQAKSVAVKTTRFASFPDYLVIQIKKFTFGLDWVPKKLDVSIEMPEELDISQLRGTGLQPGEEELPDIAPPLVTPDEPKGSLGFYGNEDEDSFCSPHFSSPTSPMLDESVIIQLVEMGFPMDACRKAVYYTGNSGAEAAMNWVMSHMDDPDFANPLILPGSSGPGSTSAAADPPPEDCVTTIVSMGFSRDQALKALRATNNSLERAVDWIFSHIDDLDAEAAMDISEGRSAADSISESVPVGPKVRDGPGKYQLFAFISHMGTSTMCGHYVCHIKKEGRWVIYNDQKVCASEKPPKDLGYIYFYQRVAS
Procedure, shortened: as §1

[6] = target: USP54 (UniProt Q70EL1)
Sequence of USP54 (Q70EL1 whole entry): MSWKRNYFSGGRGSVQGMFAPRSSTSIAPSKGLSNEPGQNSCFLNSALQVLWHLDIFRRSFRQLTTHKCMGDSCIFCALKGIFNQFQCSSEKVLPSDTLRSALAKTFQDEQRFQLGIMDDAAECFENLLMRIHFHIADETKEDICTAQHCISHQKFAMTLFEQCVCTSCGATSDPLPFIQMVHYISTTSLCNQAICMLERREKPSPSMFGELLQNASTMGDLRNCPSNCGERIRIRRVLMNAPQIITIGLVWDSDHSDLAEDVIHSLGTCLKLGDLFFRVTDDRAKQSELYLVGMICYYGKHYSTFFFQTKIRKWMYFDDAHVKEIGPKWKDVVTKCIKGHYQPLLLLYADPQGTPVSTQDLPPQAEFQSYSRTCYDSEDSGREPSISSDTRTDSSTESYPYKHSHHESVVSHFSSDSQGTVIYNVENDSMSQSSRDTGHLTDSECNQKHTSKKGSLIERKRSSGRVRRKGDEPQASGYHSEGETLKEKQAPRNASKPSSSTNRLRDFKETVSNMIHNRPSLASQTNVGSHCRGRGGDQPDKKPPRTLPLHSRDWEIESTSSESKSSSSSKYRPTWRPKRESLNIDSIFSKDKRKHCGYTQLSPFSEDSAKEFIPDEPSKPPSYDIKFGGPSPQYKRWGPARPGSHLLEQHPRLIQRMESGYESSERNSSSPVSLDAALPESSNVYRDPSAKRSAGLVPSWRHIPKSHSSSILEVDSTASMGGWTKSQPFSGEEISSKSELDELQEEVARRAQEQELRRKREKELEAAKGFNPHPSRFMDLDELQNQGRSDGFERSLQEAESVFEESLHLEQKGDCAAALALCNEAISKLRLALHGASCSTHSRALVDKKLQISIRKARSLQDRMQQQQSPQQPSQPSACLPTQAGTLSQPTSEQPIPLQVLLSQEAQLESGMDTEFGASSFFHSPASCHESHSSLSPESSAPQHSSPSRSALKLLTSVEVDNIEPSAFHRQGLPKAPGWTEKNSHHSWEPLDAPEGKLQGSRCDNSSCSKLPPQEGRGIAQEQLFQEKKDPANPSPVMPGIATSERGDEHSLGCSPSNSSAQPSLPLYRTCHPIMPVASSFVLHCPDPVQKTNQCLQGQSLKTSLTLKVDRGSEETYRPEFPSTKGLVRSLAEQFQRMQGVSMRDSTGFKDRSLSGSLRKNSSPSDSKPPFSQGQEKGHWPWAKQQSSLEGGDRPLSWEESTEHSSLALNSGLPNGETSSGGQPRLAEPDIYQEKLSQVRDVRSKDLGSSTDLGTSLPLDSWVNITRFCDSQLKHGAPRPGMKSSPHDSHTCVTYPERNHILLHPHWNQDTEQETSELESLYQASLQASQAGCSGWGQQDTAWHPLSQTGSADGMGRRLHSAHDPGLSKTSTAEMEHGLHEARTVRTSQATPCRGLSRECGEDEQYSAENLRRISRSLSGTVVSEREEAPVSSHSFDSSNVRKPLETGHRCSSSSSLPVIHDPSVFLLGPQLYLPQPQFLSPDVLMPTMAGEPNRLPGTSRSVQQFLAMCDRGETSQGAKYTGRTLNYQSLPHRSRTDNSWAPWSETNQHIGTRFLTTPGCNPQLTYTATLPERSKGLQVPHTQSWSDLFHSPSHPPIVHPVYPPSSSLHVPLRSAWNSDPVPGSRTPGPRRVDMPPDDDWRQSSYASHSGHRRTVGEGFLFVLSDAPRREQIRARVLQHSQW
Procedure, shortened: as §1

[7] = target: USP7 (UniProt Q93009)
Sequence of USP7 (Q93009 whole entry, looked up): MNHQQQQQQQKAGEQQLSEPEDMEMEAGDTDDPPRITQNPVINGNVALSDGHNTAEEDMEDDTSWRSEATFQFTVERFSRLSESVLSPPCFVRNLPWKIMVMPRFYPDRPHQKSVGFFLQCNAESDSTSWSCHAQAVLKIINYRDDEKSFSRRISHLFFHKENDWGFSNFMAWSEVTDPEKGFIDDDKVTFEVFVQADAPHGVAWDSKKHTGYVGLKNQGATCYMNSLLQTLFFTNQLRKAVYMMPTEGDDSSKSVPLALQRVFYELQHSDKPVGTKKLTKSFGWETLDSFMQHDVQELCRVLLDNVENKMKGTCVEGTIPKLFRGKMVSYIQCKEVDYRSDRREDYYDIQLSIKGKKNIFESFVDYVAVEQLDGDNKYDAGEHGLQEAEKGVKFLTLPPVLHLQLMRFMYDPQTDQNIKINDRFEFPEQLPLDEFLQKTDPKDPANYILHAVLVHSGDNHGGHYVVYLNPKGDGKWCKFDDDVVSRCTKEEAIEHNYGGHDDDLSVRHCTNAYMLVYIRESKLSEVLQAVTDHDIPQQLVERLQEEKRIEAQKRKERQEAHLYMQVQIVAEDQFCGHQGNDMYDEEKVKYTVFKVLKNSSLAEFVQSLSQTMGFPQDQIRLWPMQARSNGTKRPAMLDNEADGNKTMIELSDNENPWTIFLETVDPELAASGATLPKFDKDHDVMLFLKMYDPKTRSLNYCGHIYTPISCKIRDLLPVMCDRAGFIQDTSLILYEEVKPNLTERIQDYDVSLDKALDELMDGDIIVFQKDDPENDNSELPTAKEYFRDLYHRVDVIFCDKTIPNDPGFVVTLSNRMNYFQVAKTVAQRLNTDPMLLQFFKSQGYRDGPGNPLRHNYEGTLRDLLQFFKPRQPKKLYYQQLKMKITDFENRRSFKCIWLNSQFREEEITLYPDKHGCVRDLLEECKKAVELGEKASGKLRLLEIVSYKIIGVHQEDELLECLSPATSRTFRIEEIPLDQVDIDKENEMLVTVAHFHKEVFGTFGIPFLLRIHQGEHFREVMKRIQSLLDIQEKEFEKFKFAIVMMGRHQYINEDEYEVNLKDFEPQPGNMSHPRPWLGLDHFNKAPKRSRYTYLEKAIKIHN
Procedure, shortened: as §1

[8] = target: T5, USP8 (UniProt P40818)
T5 sequence (whole entry): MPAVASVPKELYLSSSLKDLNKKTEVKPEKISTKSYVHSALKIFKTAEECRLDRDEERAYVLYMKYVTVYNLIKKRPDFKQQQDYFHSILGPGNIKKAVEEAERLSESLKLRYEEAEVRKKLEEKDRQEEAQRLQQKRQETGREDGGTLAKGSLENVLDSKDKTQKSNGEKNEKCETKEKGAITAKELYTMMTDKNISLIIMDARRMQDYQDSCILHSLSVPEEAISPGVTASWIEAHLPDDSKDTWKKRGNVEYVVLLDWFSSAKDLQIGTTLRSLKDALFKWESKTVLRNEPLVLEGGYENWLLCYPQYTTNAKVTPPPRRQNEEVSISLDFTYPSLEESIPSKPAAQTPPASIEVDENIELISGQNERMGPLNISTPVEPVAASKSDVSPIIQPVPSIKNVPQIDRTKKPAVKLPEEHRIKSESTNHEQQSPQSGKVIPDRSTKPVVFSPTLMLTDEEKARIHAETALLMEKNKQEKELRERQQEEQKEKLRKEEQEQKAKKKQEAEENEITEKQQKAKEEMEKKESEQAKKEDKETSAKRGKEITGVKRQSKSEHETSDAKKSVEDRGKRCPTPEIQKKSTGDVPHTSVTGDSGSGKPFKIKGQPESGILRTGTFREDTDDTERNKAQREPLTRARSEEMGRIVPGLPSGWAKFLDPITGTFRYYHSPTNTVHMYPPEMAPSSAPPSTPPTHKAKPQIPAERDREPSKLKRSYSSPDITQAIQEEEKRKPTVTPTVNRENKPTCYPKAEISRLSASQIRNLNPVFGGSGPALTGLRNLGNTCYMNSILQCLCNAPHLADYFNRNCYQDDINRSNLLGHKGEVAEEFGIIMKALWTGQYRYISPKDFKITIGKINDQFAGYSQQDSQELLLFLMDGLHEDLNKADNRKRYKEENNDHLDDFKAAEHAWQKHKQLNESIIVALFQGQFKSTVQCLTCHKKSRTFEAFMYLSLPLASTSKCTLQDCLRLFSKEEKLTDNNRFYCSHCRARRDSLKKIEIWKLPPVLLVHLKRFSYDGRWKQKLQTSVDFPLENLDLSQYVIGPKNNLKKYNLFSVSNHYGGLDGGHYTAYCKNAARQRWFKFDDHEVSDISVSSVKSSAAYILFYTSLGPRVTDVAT
Procedure, shortened: as §1

Measured: log2 ratio of Biotin-Ahx-Ub-VS probe labelling

O=C(CCl)Nc1cccc(C(=O)N2CCSCC2)c1
inactive: [1] 0.397 | [2] -0.00544 | [3] 0.175 | [4] -0.0892 | [5] -0.171 | [6] -0.177 | [7] -0.299 | [8] -0.00928
